# Reference: PubChem BioAssay (NCI)
# Values joined by “and” are separate entries in the source; they are usually repeats but may differ in a detail not shown here. Equal entries are not always repeated. The panel holds about 83,000 compounds, 20% with a hit somewhere; the sample as a whole holds those more often.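 Single-dose data. Exposure time 48 hours. Values below 10 considered active.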 Active and inactive are the calls of the source.
# Test system: MDA-MB-468 breast
# Test: NCI-60 one-dose screen, 48 h (100 = growth as untreated, 0 = no growth, -100 = all killed)
# Settings: 10 µM unless noted
row,SMILES,growth
1,c1ccc(C(c2nc3ncncc3[nH]2)N2CSc3nc4ncncc4n3C2)cc1 (stereo not drawn),7.36% (active)
2,Nc1nc(=S)c2ncn(C3OC(CO)C(O)C3O)c2[nH]1 (stereo not drawn),114% (inactive) and -12.1% (active)
3,NC(Cc1ccccc1)C(=O)NC(Cc1ccccc1)C(=O)O (stereo not drawn),102% (inactive) and 92.8% (inactive)
4,CCCN(CCC)CC(O)COc1ccccc1C(=O)Nc1ccccc1 (stereo not drawn),85.9% (inactive)
5,CCCSc1nc(Nc2ccc(/C(C)=N\NC(N)=S)cc2)c(C#N)c(-c2ccccc2)n1,66.5% (inactive)
6,O=C1/C(=C/c2ccc([N+](=O)[O-])s2)Oc2ccc(Cl)cc21,-36.2% (active)
7,COc1ccc(/C(C)=C(\c2ccc(Cl)cc2)c2ccc(OCCCN(C)C)cc2)cc1,82.7% (inactive)
8,O=[N+]([O-])c1cccc(/C=N\Nc2ccccc2)c1,81.4% (inactive)
9,C[C@@H](Oc1cc(-n2cnc3ccc(CN4CCN(C)CC4)cc32)sc1C(N)=O)c1ccccc1C(F)(F)F,6.59% (active)
10,CCN(CC)CCOc1ccc(C2=C(c3ccccc3)CCc3cc(OC)ccc32)cc1,-44.2% (active)
11,Nc1nc2ncc(CNc3ccc(C(=O)NC(CCC(=O)NC(CCC(=O)NC(CCC(=O)NC(CCC(=O)NC(CCC(=O)O)C(=O)O)C(=O)O)C(=O)O)C(=O)O)C(=O)O)cc3)nc2c(=O)[nH]1 (stereo not drawn),131% (inactive)
12,O=C(NCCn1ccnc1)c1ccc(-c2nc3ccc4[nH]ncc4c3c3c2CCCC3)cc1,10.1% (inactive)
13,COc1ccc(-c2nc3c(c(C)nn3-c3ccc(F)cc3)c(=O)[nH]2)cc1,88.9% (inactive)
